Screens: PubChem BioAssay, National Center for Advancing Translational Sciences (NCATS)
In the library only some 3.8% were active in any assay of this set; here they are far more common.
Nrf2 inh: blocks Nrf2 signaling | A549 ARE-Fluc reporter, luciferase luminescence, 18-24 h | Potency, µM (top dose mostly 46 µM), inactives show at the top dose activity change, negative = inhibition, hits mostly inhibitors | 2.1% of 360,000 active | AID 504444; further: on the % scale 0 is the no-effect control and ±100 the full control effect; nearly all actives have a fitted effect of over 60% in size
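In this cell-based qHTS, ARE-driven firefly luciferase in A549 cells reports Nrf2 activity; the luminescent signal after BugLite lysis is the measured value, with a prior CellTiter-Fluor read for cell health.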
A549 tox: A549 cytotoxicity, counter-screen for Nrf2 inhibitors; 0.16% of 390,000 active; Potency, µM (titrated, usually from 46 µM), for the others: at the top dose activity change, negative = cytotoxicity, actives largely listed as inhibitors; A549 ARE-Fluc cells, CellTiter-Fluor viability, 18-24 h; further: on the % scale 0 is the no-effect control and ±100 the full control effect
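A549 ARE-Fluc cells in 5% FBS OPTI-MEM, 5000 cells/well, rested 2 h then exposed to compounds in concentration-response for 18-24 h at 37 °C. Viability by CellTiter-Fluor fluorescence (Ex 405/Em 525) after 30 min; luciferase luminescence (BugLite, 15 min, RT) read afterwards.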
IDH1 R132H inh: blocks human mutant IDH1 R132H enzyme; Potency, µM (titrated, usually from 76.6 µM), for the others: top-dose activity change, negative = inhibition, most hits filed as inhibitors; 0.093% of 390,000 active; O75874; IDH1-R132H enzyme, NADPH consumption, diaphorase/resazurin fluorescence; further: on the % scale 0 is the no-effect control and ±100 the full control effect; nearly all actives have a fitted effect of over 65% in size
Target sequence (O75874 whole entry R132H, stated change not applied): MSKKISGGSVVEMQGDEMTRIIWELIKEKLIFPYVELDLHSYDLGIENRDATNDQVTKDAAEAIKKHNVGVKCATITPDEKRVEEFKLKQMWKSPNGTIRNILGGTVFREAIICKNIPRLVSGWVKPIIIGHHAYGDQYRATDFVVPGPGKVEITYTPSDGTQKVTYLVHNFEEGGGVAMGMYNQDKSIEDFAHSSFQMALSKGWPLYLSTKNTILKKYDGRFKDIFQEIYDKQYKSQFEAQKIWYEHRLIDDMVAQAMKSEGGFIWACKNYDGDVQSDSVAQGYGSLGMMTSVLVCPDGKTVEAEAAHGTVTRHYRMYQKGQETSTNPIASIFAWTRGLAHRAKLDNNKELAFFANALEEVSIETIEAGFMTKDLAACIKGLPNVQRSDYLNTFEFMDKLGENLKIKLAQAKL
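IDH1-R132H (0.5 ug/mL dispensed) in pH 7.5 Tris buffer was preincubated 30 min with compound, then given a substrate mix of 0.016 mM NADPH and 2 mM alpha-KG for 80 min at room temperature; remaining NADPH was read by diaphorase/resazurin fluorescence.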
ELG1 DNA repair: blocks ELG1-dependent DNA repair in HEK293T cells | AID 504467 | Potency, µM (titrated, usually from 46.1 µM), for the others: top-dose activity change, negative = inhibition, actives largely listed as inhibitors | HEK293T ELG1-luciferase reporter, luminescence, 16 h; DNA damage induced by 5-fluorouridine | 2.3% of 330,000 active; further: on the % scale 0 is the no-effect control and ±100 the full control effect; nearly all actives have a fitted effect of over 55% in size
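Overnight (16 hr) co-exposure of 2,000 cells/well to 5-fluorouridine and compound at 37 °C preceded detection. Luciferase was quantified via ONE-Glo luminescence; loss of signal denotes inhibition.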
Nrf2 ARE act: activates Nrf2 signaling; 0.31% of 410,000 active; Potency, µM (series often up to 46.1 µM), without a hit: top-dose activation, usual class: activators; AREc32 ARE-luciferase reporter (MCF7-derived line), luminescence, 24 h; AID 624171; further: % of control where 0% means no effect; nearly all actives have a fitted effect of over 65% in size
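For detection, Steady-Glo was added and plates sat 30 min at RT; before that, AREc32_Fluc cells grown overnight in OPTI-MEM/5% FBS had been treated with 23 nL compound for 24 hr at 37 deg C.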
* marks the source's active call; other numbers are inactive results; ? = inconclusive; nt = no result given; ! = not active in a repeat. The call rests on the fitted dose curve; in most records, active means well fitted curve in the direction sought with a large enough effect; inconclusive means small, poorly fitted or top-dose-only effect, or another doubt; inactive means no such curve, though single readings can be large; an effect the other way counts as inactive or inconclusive. Potency means the concentration at half of the fitted maximal effect.

SMILES	Nrf2 inh	A549 tox	IDH1 R132H inh	ELG1 DNA repair	Nrf2 ARE act
O=C(Nc1nc2ccccc2[nH]1)c1cccc(Cl)c1	?	9.8%	2.9%	?	5.01µM*
COCc1c(C(=O)N2CCN(S(=O)(=O)c3ccccc3Cl)CC2)oc2ccccc12	?	5.7%	-2.3%	10µM*	1.7%
CCOC(=O)c1ccc(Nc2nc3ccccc3nc2NS(=O)(=O)c2ccc(Cl)cc2)cc1	5.2%	1.7%	-25.4%	nt	-2.0%
Cc1ccc(OCCSc2nc3ccc(NC(=O)c4ccco4)cc3s2)cc1	5.4%	5.7%	5.3%	nt	-0.9%
Cc1nn(Cc2c(Cl)cccc2Cl)c(C)c1NC(=O)c1cn(-c2ccccc2)nc1-c1ccccc1	11.6µM*	13µM*	-1.1%	?	-1.6%
COc1cc(/C=N/Nc2ccc(S(N)(=O)=O)cc2[N+](=O)[O-])cc(OC)c1O	23.6%	1.1%	2.6%	9.2µM*	6.8%
O=C(COc1ccc(NC(=O)c2cccs2)cc1)c1ccc(F)cc1	16.4µM*	-18.5%	7.4%	14.1%	3.0%
FC(F)(F)c1nc2ccccc2n2c(-c3ccc(Cl)cc3)nnc12	nt	5.8µM*	-1.3%	?	-1.8%
CCOC(=O)c1ccccc1NC(=O)CSc1ncc2c(n1)-c1ccccc1N(CC)S2(=O)=O	-29.5%	0.4%	-6.9%	nt	1.0%
N#Cc1ccccc1Sc1ccccc1C(=O)OCC(N)=O	-5.0%	0.5%	-1.6%	4.8%	-0.8%
O=c1[nH]c(/C=C/c2ccccc2[N+](=O)[O-])nc2ccccc12	5.0%	6.8%	2.9%	?	1.26µM*
O=c1[nH]c(CN2CCN(c3ccccc3O)CC2)nc2scc(-c3ccccc3Cl)c12	-20.4%	-13.9%	0.0%	20.6µM*	2.3%
CCCCCCNC(=O)CNC(=S)N(Cc1cccs1)C1CCCCC1	16.4µM*	?	0.0%	?	0.0%
CCN(c1ccccc1)S(=O)(=O)c1ccc(OC)c(NC(=O)Cc2ccc(OC)c(OC)c2)c1	?	-14.0%	9.1%	18.3µM*	0.0%
Cc1nn(-c2ccccc2)c(Cl)c1C(=O)N1CCN(c2ncnc3c2cnn3-c2ccccc2)CC1	20.6µM*	?	0.5%	7.31µM*	-0.6%
CCn1cc(S(=O)(=O)c2ccc(OC)cc2)c(=O)c2cc(F)c(N3CCCCCC3)cc21	0.5%	12.2%	-7.9%	nt	-1.1%
COc1ccc(N(C)S(=O)(=O)c2ccc(Cl)c(C(=O)NCC(C)(C)N3CCOCC3)c2)cc1	?	0.9%	1.8%	-12.8%	2.4%
Cc1cccnc1NC(=O)CNC(=O)c1cccs1	8.1%	-0.6%	2.4%	1.0%	-0.2%
CCc1ccc(NC(=O)C2=CC(c3cccs3)=NS(=O)(=O)N2C)cc1	16.4µM*!	-16.3%	8.1%	6.8%	-0.7%
Nc1ccc(C(=O)N2CCN(S(=O)(=O)c3ccc4c(c3)OCCCO4)CC2)cc1[N+](=O)[O-]	25.9µM*	?	0.6%	?	0.7%
CNc1ccc(Br)cc(C(=O)/C=C/c2cccc(OC)c2OC)c1=O	2.1%	-6.6%	4.6%	?	-0.2%
CC(=O)C[C@H](O)CC(=O)[C@H]1OC(=O)CCCCCCc2ccccc21	3.6%	-4.0%	-5.7%	1.9%	0.2%
COc1ccccc1NC(=O)CSc1nc2n[nH]c(C)c2c(=N)n1-c1ccccc1Cl	13µM*	-9.9%	8.8%	?	0.5%
c1ccc(CN2CCN(c3ncnc4c3[nH]c3ccccc34)CC2)cc1	14.6µM*	-19.3%	9.2%	14.6µM*	0.1%
CCOc1ccc(C(=O)CC(C(=O)O)N2CCCCC2)cc1 (stereo not drawn)	-20.2%	-6.8%	-5.0%	-28.2%	15.8µM*
SMILES	Nrf2 inh	A549 tox	IDH1 R132H inh	ELG1 DNA repair	Nrf2 ARE act
COc1ccc(CNC(=O)CN(c2ccccc2OC)S(=O)(=O)c2cccs2)cc1	6.5%	-3.1%	1.1%	?	-0.7%
CCc1nc2ccccc2c(C(=O)OCC(=O)Nc2cccc(S(=O)(=O)NC3=NCCCCC3)c2)c1C	16.4µM*	-25.2%	-1.1%	13µM*	-1.6%
Cn1nc(C(F)(F)F)cc1C(=O)Nc1ccc(-c2ccno2)cc1	?	-2.2%	-8.5%	13µM*	-0.1%
COc1cccc(N(C(=O)c2cnccn2)C(C(=O)NC2CCCCC2)c2ccc(Cl)cc2)c1 (stereo not drawn)	-14.2%	-20.6%	-5.9%	2.3%	2.9%
Cc1cc(C(=O)CSc2nnc(Nc3ccccc3)s2)c(C)n1CC1CCCO1 (stereo not drawn)	-11.3%	6.1%	2.2%	18.4µM*	3.3%
Cc1cccc(N2CCN(C(=O)C(NS(=O)(=O)c3cccs3)c3ccccc3)CC2)c1C (stereo not drawn)	9.2µM*	-14.1%	3.6%	?	-0.1%
COc1cccc(C(=O)Nc2sc3c(c2C(=O)O)CCCC3)c1	5.8µM*	?	32.7%	?	0.3%
CCOC(=O)CNC(=O)CSc1nc(C(C)C)nc2c1cnn2-c1ccccc1	nt	nt	4.0%	nt	-1.4%
NS(=O)(=O)c1ccc(N/N=C/c2cn(-c3ccccc3)nc2-c2cccs2)c([N+](=O)[O-])c1	10.3µM*	13µM*	0.8%	-17.0%	-1.9%
Cc1ccc(NC(=O)Cn2nc3c(cc2=O)CCCC3)cc1Cl	nt	-18.2%	-2.7%	nt	0.3%
C[C@H](NC(=O)c1[nH]cnc1C(=O)Nc1ccc(CNC(=O)OC(C)(C)C)cc1)C(=O)OC(C)(C)C	?	-5.5%	-1.8%	16.4µM*	-2.9%
CCOC(=O)c1cccc(NC(=O)c2cc(-c3ccc(Cl)s3)nc3ccccc23)c1	5.1%	-8.3%	-5.9%	nt	0.2%
O=C1CN(S(=O)(=O)c2c(F)cccc2F)CCN1S(=O)(=O)c1ccc2c(c1)OCCO2	-13.5%	-1.0%	nt	nt	nt
O=C(NCc1ccccn1)c1ccc(Cl)cc1Cl	?	2.2%	5.2%	?	0.3%
Cc1ccc(N(C)C(CNS(=O)(=O)c2ccccc2)c2ccccc2)cc1 (stereo not drawn)	-95.2%	-12.8%	nt	nt	-0.9%
CNC(=S)N(CCc1cccc(C)c1)Cc1cc2cc(OC)c(OC)cc2[nH]c1=O	-12.6%	-9.6%	3.3%	13µM*	3.5%
Cc1ccc(NC(=O)C(Cc2ccccc2)N2C(=O)C3C4CCC(C4)C3C2=O)cc1Cl (stereo not drawn)	?	-23.4%	6.6%	18.4µM*	-0.1%
O=C(Cc1ccc(Cl)cc1)Nc1cc(Cl)ccn1	?	-3.1%	-3.2%	nt	3.7%
O=C(Nc1nc(-c2ccccc2)cs1)c1ccc2c(=O)n3c(nc2c1)CCCCC3	5.8µM*	?	-7.8%	3.66µM*	0.6%
